# Assay results published in the supplement of paper PMC10681739.
# Biological target: T1, ETS1 (UniProt P14921)
# T1 sequence: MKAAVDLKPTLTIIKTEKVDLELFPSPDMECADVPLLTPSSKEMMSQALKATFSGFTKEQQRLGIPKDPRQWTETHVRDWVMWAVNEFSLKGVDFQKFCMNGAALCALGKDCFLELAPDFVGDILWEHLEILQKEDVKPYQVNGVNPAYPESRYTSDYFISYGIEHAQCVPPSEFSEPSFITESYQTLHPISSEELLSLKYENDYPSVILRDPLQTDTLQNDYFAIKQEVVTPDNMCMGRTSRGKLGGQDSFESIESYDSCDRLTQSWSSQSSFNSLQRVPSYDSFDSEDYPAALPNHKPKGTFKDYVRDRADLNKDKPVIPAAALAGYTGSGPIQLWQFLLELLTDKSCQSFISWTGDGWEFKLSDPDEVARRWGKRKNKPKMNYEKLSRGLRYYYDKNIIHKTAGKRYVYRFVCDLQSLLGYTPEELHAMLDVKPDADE
# Experiment: ETS1 binding intensity (PBM fluorescence), ETS1 alone (arbitrary fluorescence units); higher = stronger binding
# Conditions: ETS1 concentration 1 nM; RUNX1 concentration 0 nM
row,Sequence,ETS1 binding intensity
1,TTCTTGTTTCCTGTCAAGGGAGGCTCTGACCACCTC,728
2,GCAAGGTGGAGAGGAGGATGTGGCTTACCAGCAATT,1280
3,AGGGAGACCGGGCCGGATTGCGGGGAGTGAGCAGGT,543
4,AGGAGTGAGGAAGTGAGGCTGGCCTTGTGGGTGTGG,644
5,GGGCTTCCGGCTGAACCCATGGCTGCGGGCTGTGCT,445
6,ACCCTCTTTCCGGTGGAAAGCTGCGGCCTCCCAGAG,464
7,TGGATGGCGGCGGATACTGCCCATGCCGCAAGGCCG,464
8,AGGTGGGAGGAAGTTCCTACCCCGGCGCGGTGTGCA,625
9,AAACTACACCTCAGAGGATGTGGTTCCTTCTCTCAT,1130
10,GCATTTCTCAGAAAAGGAAGCGGTTGTGCCGGGAGG,1530
11,ATGCCAAGGGACTTCCCTCCACAACCGCCCCCAGCT,642
12,GCTGCTGTAGTCGCTTCCTGCGGCCAGCCCGGGTTC,526
13,GTAAAAGGAAGTAAAGGCTTGGCCGGGCGCGGTGGC,569
14,TTTCCTACAGAAGGATGTGGTTGGTGGGTTTGGTTT,619
15,CCACTAGCAGGAAAACGGGCCGAGGGACCGCAAGCA,395
16,TTTACGGGATGTAGGCGGCGGCGGCGGTAGTGGTAG,701
17,GCTTTTCCGCTCCCAGAGTGCCCCGCCCACAGTTCA,477
18,TTCAAAGGAGTCCAAGGAAGTGGTTTAACAGCGATG,843
19,CAGCTTCCGGGCTAATTAGCAGTCGCGGTGTGCCGC,413
20,GCCACCGTATTTCCGCGTTTTTCGCGGTAGGCGGGA,465

row,Sequence,ETS1 binding intensity
1,CTTACAGATAAGGAAACTGAGGTTAAAATGTAGGGG,681
2,CAAGAATGAGAAAGGAAGCTGGCGGTTGGGCAGGTG,890
3,GCAAAGATACATCCTTCTCCCCACAGACTAAGTTTC,490
4,CTGTCCACATAAGGAAGTTGGGACCACAAGGTCTTT,870
5,TCTGGGCTGACTTCCTGGCTTCGTCCCACAACTTCA,668
6,TTACACCCAAGGGATGTTGTTTGTGGGGGGCGGGGT,445
7,CAGATTTCCGGCTTCTGAGGAGCTGCCCTACCACAG,530
8,GCTGCGCAGAGGAAACCAGGCTTGTTGGTTTTCATG,432
9,TATGACCAGGGGAGGGAAGTGACCACAGCATATCAC,466
10,CGAAGAGGAAGCCCCTGTATCACCCCACAAGAAGCC,544
11,CTGCTGGGCCCCTTCCTGTCAGCGGTTGCTCTTTAC,673
12,ACGTAGACAGGAAAGTAATGTGGTTCAGGACTGAGT,746
13,ACCGGAAGGGCGGGGGCGTGGCGAGGTACCGCAGAC,1170
14,ATGACTTAGCAACATCCTGACAACCACTACATTGTC,476
15,CAGCCCTCTTCCTGCCTGTCTGTGGCTGGTGAGGTT,597
16,CAGAGGAGGAAGAGGAAGCCACAGCGATAGGGTCAC,522
17,GTCGTCAGCGTCTTCCTGTCAGCGGTCGGCAGAGCC,706
18,GGGGAAGAGGAAGCTGTGTCCGCGGTGCAAGGGGTT,533
19,GTCCCCCTTCCGGCTGCAGGTTGAGGTTTGGAACCT,511
20,GCTCTGGCGGAAGATGTCCCTGCGGTGCAGCTGCCG,397

# Biological target: T1, ETS1
# Experiment: ETS1 binding intensity (PBM fluorescence) in presence of RUNX1, normalised to ETS1-only experiment (arbitrary fluorescence units); higher = stronger binding
# Conditions: ETS1 concentration 1 nM; RUNX1 concentration 25 nM
row,Sequence,ETS1 binding intensity
1,TTCTTGTTTCCTGTCAAGGGAGGCTCTGACCACCTC,753
2,GCAAGGTGGAGAGGAGGATGTGGCTTACCAGCAATT,1990
3,AGGGAGACCGGGCCGGATTGCGGGGAGTGAGCAGGT,360
4,AGGAGTGAGGAAGTGAGGCTGGCCTTGTGGGTGTGG,748
5,GGGCTTCCGGCTGAACCCATGGCTGCGGGCTGTGCT,329
6,ACCCTCTTTCCGGTGGAAAGCTGCGGCCTCCCAGAG,380
7,TGGATGGCGGCGGATACTGCCCATGCCGCAAGGCCG,532
8,AGGTGGGAGGAAGTTCCTACCCCGGCGCGGTGTGCA,620
9,AAACTACACCTCAGAGGATGTGGTTCCTTCTCTCAT,1730
10,GCATTTCTCAGAAAAGGAAGCGGTTGTGCCGGGAGG,2100
11,ATGCCAAGGGACTTCCCTCCACAACCGCCCCCAGCT,529
12,GCTGCTGTAGTCGCTTCCTGCGGCCAGCCCGGGTTC,528
13,GTAAAAGGAAGTAAAGGCTTGGCCGGGCGCGGTGGC,411
14,TTTCCTACAGAAGGATGTGGTTGGTGGGTTTGGTTT,3210
15,CCACTAGCAGGAAAACGGGCCGAGGGACCGCAAGCA,688
16,TTTACGGGATGTAGGCGGCGGCGGCGGTAGTGGTAG,771
17,GCTTTTCCGCTCCCAGAGTGCCCCGCCCACAGTTCA,426
18,TTCAAAGGAGTCCAAGGAAGTGGTTTAACAGCGATG,1400
19,CAGCTTCCGGGCTAATTAGCAGTCGCGGTGTGCCGC,450
20,GCCACCGTATTTCCGCGTTTTTCGCGGTAGGCGGGA,576

row,Sequence,ETS1 binding intensity
1,CTTACAGATAAGGAAACTGAGGTTAAAATGTAGGGG,656
2,CAAGAATGAGAAAGGAAGCTGGCGGTTGGGCAGGTG,1260
3,GCAAAGATACATCCTTCTCCCCACAGACTAAGTTTC,412
4,CTGTCCACATAAGGAAGTTGGGACCACAAGGTCTTT,1350
5,TCTGGGCTGACTTCCTGGCTTCGTCCCACAACTTCA,617
6,TTACACCCAAGGGATGTTGTTTGTGGGGGGCGGGGT,490
7,CAGATTTCCGGCTTCTGAGGAGCTGCCCTACCACAG,398
8,GCTGCGCAGAGGAAACCAGGCTTGTTGGTTTTCATG,457
9,TATGACCAGGGGAGGGAAGTGACCACAGCATATCAC,823
10,CGAAGAGGAAGCCCCTGTATCACCCCACAAGAAGCC,555
11,CTGCTGGGCCCCTTCCTGTCAGCGGTTGCTCTTTAC,716
12,ACGTAGACAGGAAAGTAATGTGGTTCAGGACTGAGT,766
13,ACCGGAAGGGCGGGGGCGTGGCGAGGTACCGCAGAC,2850
14,ATGACTTAGCAACATCCTGACAACCACTACATTGTC,420
15,CAGCCCTCTTCCTGCCTGTCTGTGGCTGGTGAGGTT,431
16,CAGAGGAGGAAGAGGAAGCCACAGCGATAGGGTCAC,520
17,GTCGTCAGCGTCTTCCTGTCAGCGGTCGGCAGAGCC,562
18,GGGGAAGAGGAAGCTGTGTCCGCGGTGCAAGGGGTT,542
19,GTCCCCCTTCCGGCTGCAGGTTGAGGTTTGGAACCT,560
20,GCTCTGGCGGAAGATGTCCCTGCGGTGCAGCTGCCG,465
